# Pf growth 48h = Primary qHTS for delayed death inhibitors of the malarial parasite plastid, 48 hour incubation | P. falciparum luciferase growth in erythrocytes, 48 h | 5.9% of 310,000 active | Potency, µM (highest dose often 28.7 µM), for the others: top-dose activity change, negative = inhibition, usual class: inhibitors; note: potency is the fitted concentration of half-maximal effect; % is set by controls: 0 for no effect and ±100 for the full control effect
#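 Cell-based growth assay: transgenic P. falciparum expressing firefly luciferase, cultured in red cells within RPMI 1640 containing 0.5% w/v Albumax, 24 mM bicarbonate and gentamycin. A drop in luciferase activity indicates inhibition.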
# Pf growth 96h = Primary qHTS for delayed death inhibitors of the malarial parasite plastid, 96 hour incubation; 6.9% of 320,000 active; P. falciparum luciferase reporter growth, 96 h; Potency, µM (series often up to 28.7 µM), without a hit: at the highest dose activity change, negative = inhibition, actives largely listed as inhibitors; AID 504834, 2011; note: potency is the fitted concentration of half-maximal effect; % is set by controls: 0 for no effect and ±100 for the full control effect
#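 Two parasite generations (96 h, 37 C, 5% CO2) of compound exposure in infected erythrocytes (0.05% parasitemia, 2% hematocrit). Luciferase-reporter P. falciparum; decreased luminescence indicates inhibited growth, aimed at apicoplast-acting delayed death.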
# Shiga toxin inh = A qHTS for Small Molecule Inhibitors of Shiga Toxin; inhibition, % at 38.7 µM; 9.2% of 290,000 active; Vero cells, Shiga toxin protein synthesis inhibition reporter; in the data active = inhibition mostly above about 28%, no sharp cut-off; inactive = mostly below about 43%; note: 0% is about no effect
# AMA1-RON2 inh = qHTS for Inhibitors of AMA1-RON; Towards Development of Antimalarial Drug Lead: Primary Screen. AID 720542, 2013. 0.2% of 360,000 active. AlphaScreen AMA1-biotinylated RON2 peptide binding. Potency, µM (titrated, usually from 58.2 µM), for the others: top-dose activity change, negative = inhibition, most hits filed as inhibitors;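 note: potency is the fitted concentration of half-maximal effect; 0% = vehicle wells and -100% = peptide control; nearly all actives have a fitted effect of over 45% in size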
#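 AMA1 (3D7) with his tag at 25 nM final met compounds first, then biotinylated RON2 peptide at 25 nM; detection used donor plus acceptor beads, 10 µg/mL apiece, read by AlphaScreen after 30 min at room temperature.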
# HCV inhibitor = qHTS Assay for Inhibitors of Hepatitis C Virus (HCV); AID 651820, 2012; Potency, µM (highest dose often 41.8 µM), without a hit: top-dose activity change, negative = inhibition, hits mostly inhibitors; Huh7.5.1 HCVcc-Cre infection, luciferase reporter, 44 h; 3.4% of 340,000 active; note: potency is the fitted concentration of half-maximal effect; % is set by controls: 0 for no effect and ±100 for the full control effect
#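 A cell-based infection assay in which seeded cells (1,000 per well) receive test compound after 4 h, are inoculated with HCVcc-Cre at approximately 0.5 moi, and are incubated 44 h before luminescence detection.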
# CHX counter = Cycloheximide Counterscreen for Small Molecule Inhibitors of Shiga Toxin | max response, % | cell reporter, cycloheximide protein synthesis inhibition counterscreen | 12% of 300,000 active | AID 2314, 2010; in the data active = max response mostly above about 13%, no sharp cut-off; inactive = mostly below about 14%; note: read at 38.3 µM for the half of the compounds with a filed dose; 0% is about no effect
# * hit, by the source's call; ? = inconclusive; nt = no result shown; [ ] = another dose, or the depositor's remark. Rows were chosen to be rich in hits. Some 21% of all compounds tested hit in one or more screens of this group. Unless noted, calls come from the whole dose curve; as a rule, active = well fitted curve in the direction sought with a large enough effect; inconclusive = small, poorly fitted or top-dose-only effect, or another doubt; inactive = no such curve, though single readings can be large; an effect the other way counts as inactive or inconclusive.
SMILES,Pf growth 48h,Pf growth 96h,Shiga toxin inh,AMA1-RON2 inh,HCV inhibitor,CHX counter
Cc1cccnc1NC(=O)CCCc1c[nH]c2ccccc12,105%,?,-3,0%,0%,3
CC(C)=CCN1CCN(Cc2cccc3c2OCO3)CC1CCO (centres undefined),4%,?,-15,12%,7%,2
CC(=O)c1cc(F)c(N2CCN(C(=O)C(C)(C)C)CC2)cc1C,nt,?,15,6%,7%,6
Cc1cccc(C)c1NC(=O)COC(=O)[C@@H]1CCCN1C(=O)c1cccs1,nt,nt,nt,-7%,3%,nt
CCN(CC)C(=S)NC(=O)c1ccc(OC)c(Br)c1,?,-15%,-3,13%,33%,-1
COc1ccc(NC(=O)CN2c3cccc4cccc(c34)S2(=O)=O)cc1OC,nt,nt,nt,4%,nt,nt
Cc1nn(S(=O)(=O)c2ccccc2)c(C)c1S(=O)(=O)N1CCOCC1,9%,-27%,21,-12%,21%,6
Fc1ccc(CNc2ccc(N3CCN(Cc4ccccc4)CC3)cc2)cc1,-22%,9.3µM*,12,?,?,6
FC(F)(F)c1ccccc1NC(=S)N/N=C1\CC2CC=CC12 (centres undefined),?,?,77*,58%,?,23*
COc1ccc(-c2noc(CN3CCCC(OCc4ccccn4)C3)n2)cc1 (centres undefined),?,?,3,11%,?,1
CCCCCCCCCCCCCCCCCCCCCCO,4%,-10%,-10,nt,nt,-3
Oc1ccccc1C=NCCN=Cc1ccccc1O,8%,28%,28,122%,8%,1
CCn1c(SCc2ccccc2)nnc1-c1ccc(S(=O)(=O)N2CCCCC2)cc1,10µM*,0%,-25,7%,?,8
Cc1ccc(NC(=O)c2cc(-n3cnnc3)ccc2Cl)c(C)c1,5%,?,5,-18%,13%,3
C=CCOc1ccc(CC(=O)O)cc1Cl,0%,13%,17,nt,nt,-1
O=C(O)c1ccc(S(=O)(=O)c2ccc3c(c2)C(=O)N(NC(=O)c2ccccc2)C3=O)cc1,39%,9%,59,?,16%,7
Cc1ccccc1Nc1nc(N)nc(CCl)n1,?,5.2µM*,52*,7%,1.3µM*,34*
CCSc1nc(N2CCOCC2)c2c(c1C#N)CC(C)(C)N(C)C2,nt,5.2µM*,-6,1%,-4%,-8
O=C(N1CCOCC1)C12OC3CC(CC(C3)O1)O2,nt,nt,nt,6%,nt,nt
Cc1ccc2oc(-c3ccccc3)nc2c1,130%,nt,70*,16%,6%,45*
Cc1ccc(CNc2ncc(-c3ccccc3)n2C)o1,21%,2%,20,?,?,25*
O=C(OC1C2C=CC1C1C(=O)NC21)c1ccccc1 (centres undefined),nt,nt,nt,-16%,nt,nt
Cc1cc(-c2ccc(Br)cc2)n2nc(C)cc2n1,nt,nt,nt,23%,nt,nt
O=C(NC1CCCc2ccccc21)c1ccccc1 (centres undefined),-25%,-28%,-8,0%,14%,4
CCN(CC)CCN1C(=O)C(=O)/C(=C(/O)c2ccc(OC(C)C)cc2)C1c1ccncc1 (centres undefined),nt,15µM*,-11,0%,15%,-1
SMILES,Pf growth 48h,Pf growth 96h,Shiga toxin inh,AMA1-RON2 inh,HCV inhibitor,CHX counter
O=C(NCc1ccncc1)[C@@H]1CCCN1C(=O)[C@H]1CCCN1C(=O)c1ccccc1,nt,nt,nt,3%,nt,nt
CC(C)(C)NC[C@H](O)CSc1nc(-c2ccc(C(N)=O)s2)cs1,?,11µM*,nt,nt,nt,nt
Cn1c(-c2ccc3c(c2)OCO3)cnc1N,-29%,?,-4,28%,-11%,13*
C/C(Cl)=C\Cn1c(O)c(N=NC(N)=S)c2cc(Br)ccc21,10µM*,?,17,43%,11µM*,-2
Oc1ccc2c3c1O[C@H]1c4[nH]c5ccccc5c4C[C@@]4(O)[C@@H](C2)N(CC2CC2)CC[C@]314,?,?,nt,-2%,?,nt
O=C(Nc1ccc2c(c1)OCO2)c1cccc(F)c1,118%,nt,75*,-10%,-25%,34*
Cc1cc(C)c(C#N)c(SCC(=O)c2ccc(Cl)cc2Cl)n1,13µM*,10µM*,-16,?,?,-5
CCCCn1c(N)c(N(CC(C)C)C(=O)C2CCN(S(=O)(=O)c3ccc(C)c(C)c3)CC2)c(=O)[nH]c1=O,2.6µM*,2.3µM*,-12,-9%,-20%,-1
O=C(NCc1nc2ccccc2[nH]1)C1=C[C@H](c2ccc3c(c2)OCO3)C[C@H](OCCCCO)O1,?,4.1µM*,23,45%,?,9
Cc1cccc(C(=O)NCC(=O)OCC(=O)c2cc(C)n(CC3CCCO3)c2C)c1 (centres undefined),287%,110%,89*,0%,2%,48*
O=C(NN=C1CCCC1)c1ccc(O)cc1O,-10%,13µM*,124*,15%,4%,38*
Cc1ccc(S(=O)(=O)N/N=C\c2ccc([N+](=O)[O-])o2)cc1,4%,5%,-7,-4%,13µM*,10
O=C(NCC1CCCO1)c1cc2ccccc2o1 (centres undefined),43%,19%,24,3%,9%,24*
O=C(Nc1cccc([N+](=O)[O-])c1)N1CCCCCC1,23%,3.7µM*,35,3%,-2%,14
COc1cc(C(=O)OCC(=O)Nc2ccc(C)cc2)cc(OC)c1OC,nt,0%,-6,-9%,?,-5
O=C(COC(=O)c1ccc([N+](=O)[O-])o1)NCc1ccccc1,nt,nt,nt,-8%,8%,nt
CCc1ccccc1OCC(=O)Nc1cc(S(=O)(=O)N2CCOCC2)ccc1N1CCCCC1,2.9µM*,1µM*,nt,-10%,11µM*,nt
Cc1ccc2nc(-c3ccncc3)cc(C(=O)Nc3ccc(F)cc3C)c2c1,6.6µM*,?,-5,10%,-6%,-2
CC(=O)c1ccc(NC(=O)CN2CCN(S(=O)(=O)c3ccc4ccccc4c3)CC2)cc1,?,-19%,nt,-12%,?,nt
Cc1ccc(C)c(NC(=O)CN(C)C(=O)c2ccc(-c3ccc(Cl)cc3)o2)c1,1.5µM*,13µM*,nt,3%,?,nt
CCC(=O)Nc1ccc(N2CCN(C(=O)c3ccco3)CC2)c(Cl)c1,-11%,?,11,?,2%,10
CC(=O)CC1c2ccccc2C=C(c2ccsc2)N1c1ccc(-c2cccs2)cc1 (centres undefined),nt,nt,nt,3%,nt,nt
